# According to PubChem BioAssay AID602454 (National Center for Advancing Translational Sciences (NCATS), 2012):
# Records with an inconclusive call do not appear. Active and inactive are the calls of the source. How the calls were made is not given here.
# Assay: qHTS Assay for Inhibitors of Influenza NS1 Protein Function: Viral Replication TCID50
# Conditions: Influenza virus replication in cells, at 10 µM, stronger effect = lower value
# From the text: Influenza is a world-wide public health problem and emerging forms of the virus have the potential to cause a pandemic of equal or greater magnitude to the outbreaks recorded in 1918, 1957 or 1968. Vaccine development is proceeding and there also exist two classes of anti-influenza compounds. However these therapeutic modalities are neither fully effective nor widely enough available to fulfill global needs. In addition their potential usefulness against newly emergent strains is not known. Efforts are needed to develop novel agents against influenza virus, including broad-spectrum agents. Identification of small molecules that inhibit NS1 function either directly or by interfering with specific cellular pathways may be a key to increasing our defense against the virus.
# We have miniaturized and optimized a cell based assay in which NS1 from influenza A is expressed in the budding yeast S. cerevisiae. NS1 is a multi-functional protein that counters the host innate immune response and facilitates viral versus cellular gene expression. Expression of NS1 causes a pronounced slow growth phenotype in yeast due to its intrinsic molecular activities. Small molecules that suppress the slow growth phenotype can be identified by a straightforward growth recovery assay using optical density (OD) as the measurement. The same yeast strain not expressing NS1 was used as positive control in the yeast growth recovery assay.
# Hits resulting from the primary screen and other follow-up screens, were tested in two concentrations in this viral replication assay.
# NIH Chemical Genomics Center [NCGC]
# NIH Molecular Libraries Probe Centers Network [MLPCN]
# Assay Submitter (PI): Daniel Engel, University of Virgina
# Cell monolayers were infected at an m.o.i. of 0.1 for 48 h in the presence or absence of the compound, which was added at the beginning of infection. Virus titres were determined by TCID50 analysis (Reed, L. J. & Muench, H. (1938). A simple method of estimating fifty per cent endpoints. Am J Epidemiol 27, 493-497)
row,SMILES,viral titer (log10 TCID50)
1,COc1cc(-c2c(C#N)c(N)nc3c2c(C)nn3-c2ccc(C)c(C)c2)ccc1O,8.5 (active)
2,COc1ccc(-c2c(C#N)c(N)nc3c2c(C)nn3-c2ccccc2)cc1OC,8.66 (active)
3,COc1cc(-c2c(C#N)c(N)nc3c2c(C)nn3-c2ccc(C)cc2)ccc1O,8.5 (active)
4,COc1cc(-c2c(C#N)c(N)nc3c2c(C)nn3-c2ccc(F)cc2)ccc1O,6 (active)
5,COc1cc(-c2ccnc3c2c(C)nn3-c2ccccc2)ccc1O,9 (active)
6,Cc1nn(-c2ccccc2)c2nc3[nH]c(=O)[nH]c(=O)c3c(-c3ccc4c(c3)OCO4)c12,8.33 (active)
7,COc1cc(-c2c(C#N)c(N)nc3c2c(C)nn3-c2ccc(Cl)cc2)cc(OC)c1OC,9 (active)
8,COc1ccc(-c2c(C#N)c(=O)[nH]c3c2c(C)nn3-c2ccc(F)cc2)cc1OC,9 (active)
9,COc1ccc(-c2c(C#N)c(N)nc3c2c(C)nn3-c2ccc(F)cc2)cc1OC,8.66 (active)
10,COc1cc(-c2ccnc3c2c(C)nn3-c2ccc(F)cc2)ccc1O,8.68 (active)
11,COc1ccc(-c2c(C#N)c(N)nc3c2c(C)nn3-c2ccc(C)cc2)cc1OC,9 (active)
12,COc1ccc(-c2c(C#N)c(=O)[nH]c3c2c(C)nn3-c2ccccc2)cc1OC,8.66 (active)
13,COc1cccc(-c2ccnc3c2c(C)nn3-c2ccc(F)cc2)c1,8.5 (active)
14,COc1ccc(-c2c3c(C)nn(-c4ccccc4)c3nc3[nH]c(=O)[nH]c(=O)c23)cc1O,8.66 (active)
15,COc1ccc(-c2c3c(C)nn(-c4ccccc4)c3nc3[nH]c(=O)[nH]c(=O)c23)cc1OC,8.33 (active)
16,COc1cccc(-n2nc(C)c3c(-c4ccc(O)c(OC)c4)ccnc32)c1,9 (active)
17,Cc1nn(-c2ccc(F)cc2)c2nc(N)c(C#N)c(-c3ccc(O)c(O)c3)c12,7.66 (active)
18,COc1ccc(-c2c(C#N)c(N)nc3c2c(C)nn3-c2ccc(Cl)cc2)cc1OC,9 (active)
19,COc1cc(-c2c(C#N)c(N)nc3c2c(C)nn3-c2ccc(F)cc2)cc(OC)c1OC,9 (active)
20,COc1cc(-c2c(C#N)c(=O)[nH]c3c2c(C)nn3-c2ccccc2)ccc1O,7.66 (active)

# Same assay, conditions: Influenza virus replication in cells, viral titer, at 5 µM, stronger effect = lower value
row,SMILES,viral titer (log10 TCID50)
1,COc1cc(-c2c(C#N)c(N)nc3c2c(C)nn3-c2ccc(C)c(C)c2)ccc1O,8.66
2,COc1ccc(-c2c(C#N)c(N)nc3c2c(C)nn3-c2ccccc2)cc1OC,9
3,COc1cc(-c2c(C#N)c(N)nc3c2c(C)nn3-c2ccc(C)cc2)ccc1O,8.5
4,COc1cc(-c2c(C#N)c(N)nc3c2c(C)nn3-c2ccc(F)cc2)ccc1O,7.66
5,COc1cc(-c2ccnc3c2c(C)nn3-c2ccccc2)ccc1O,9
6,Cc1nn(-c2ccccc2)c2nc3[nH]c(=O)[nH]c(=O)c3c(-c3ccc4c(c3)OCO4)c12,8.66
7,COc1cc(-c2c(C#N)c(N)nc3c2c(C)nn3-c2ccc(Cl)cc2)cc(OC)c1OC,9
8,COc1ccc(-c2c(C#N)c(=O)[nH]c3c2c(C)nn3-c2ccc(F)cc2)cc1OC,9
9,COc1ccc(-c2c(C#N)c(N)nc3c2c(C)nn3-c2ccc(F)cc2)cc1OC,8.66
10,COc1cc(-c2ccnc3c2c(C)nn3-c2ccc(F)cc2)ccc1O,8.88
11,COc1ccc(-c2c(C#N)c(N)nc3c2c(C)nn3-c2ccc(C)cc2)cc1OC,9
12,COc1ccc(-c2c(C#N)c(=O)[nH]c3c2c(C)nn3-c2ccccc2)cc1OC,9
13,COc1cccc(-c2ccnc3c2c(C)nn3-c2ccc(F)cc2)c1,9
14,COc1ccc(-c2c3c(C)nn(-c4ccccc4)c3nc3[nH]c(=O)[nH]c(=O)c23)cc1O,8.66
15,COc1ccc(-c2c3c(C)nn(-c4ccccc4)c3nc3[nH]c(=O)[nH]c(=O)c23)cc1OC,9
16,COc1cccc(-n2nc(C)c3c(-c4ccc(O)c(OC)c4)ccnc32)c1,9
17,Cc1nn(-c2ccc(F)cc2)c2nc(N)c(C#N)c(-c3ccc(O)c(O)c3)c12,8.5
18,COc1ccc(-c2c(C#N)c(N)nc3c2c(C)nn3-c2ccc(Cl)cc2)cc1OC,9
19,COc1cc(-c2c(C#N)c(N)nc3c2c(C)nn3-c2ccc(F)cc2)cc(OC)c1OC,9
20,COc1cc(-c2c(C#N)c(=O)[nH]c3c2c(C)nn3-c2ccccc2)ccc1O,8.5
